Laboratory results reported in the GenesisPotency data set.
Hit rate of the full screen: of about 290,000 compounds, about 3,000 (1%) were called active. Rule as the data show it: active = inhibition mostly above about 36% (no sharp cut-off); inactive = mostly below about 34%. Many of the other results were omitted from the sample, so actives are more common in it than they were.

biological target: T1, Nucleotide-binding oligomerization domain-containing protein 1, Homo sapiens (UniProt Q9Y239); experiment: NOD1 signaling inhibitors, primary screen, cell-based, luminescence, uHTS (AID 1578)
T1 sequence (whole entry): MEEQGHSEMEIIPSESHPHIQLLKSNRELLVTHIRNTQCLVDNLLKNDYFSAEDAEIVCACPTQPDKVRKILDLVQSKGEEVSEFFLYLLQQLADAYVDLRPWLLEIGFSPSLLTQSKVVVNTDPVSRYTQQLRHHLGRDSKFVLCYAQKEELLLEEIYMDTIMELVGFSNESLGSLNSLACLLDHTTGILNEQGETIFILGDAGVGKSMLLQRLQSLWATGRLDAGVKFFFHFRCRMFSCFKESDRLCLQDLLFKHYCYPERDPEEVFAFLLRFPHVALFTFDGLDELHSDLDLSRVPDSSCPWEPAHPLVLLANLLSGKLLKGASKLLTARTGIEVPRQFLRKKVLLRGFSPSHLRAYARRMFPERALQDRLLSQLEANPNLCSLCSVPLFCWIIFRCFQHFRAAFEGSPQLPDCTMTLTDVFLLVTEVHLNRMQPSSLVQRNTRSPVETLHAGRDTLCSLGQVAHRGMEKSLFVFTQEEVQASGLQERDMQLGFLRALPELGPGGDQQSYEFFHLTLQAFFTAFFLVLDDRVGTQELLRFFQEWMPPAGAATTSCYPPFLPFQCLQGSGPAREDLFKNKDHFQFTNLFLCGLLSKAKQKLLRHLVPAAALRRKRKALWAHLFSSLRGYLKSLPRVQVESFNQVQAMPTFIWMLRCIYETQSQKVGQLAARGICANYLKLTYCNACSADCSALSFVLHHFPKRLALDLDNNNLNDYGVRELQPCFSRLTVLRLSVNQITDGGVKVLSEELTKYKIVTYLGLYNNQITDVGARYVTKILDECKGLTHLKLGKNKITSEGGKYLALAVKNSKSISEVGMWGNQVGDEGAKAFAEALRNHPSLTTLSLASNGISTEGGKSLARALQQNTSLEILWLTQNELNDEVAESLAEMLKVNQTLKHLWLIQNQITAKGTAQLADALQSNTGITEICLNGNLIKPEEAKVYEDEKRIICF

outcome, active:
O=C(NC(Nc1nc2ccc([N+](=O)[O-])cc2s1)(C(F)(F)F)C(F)(F)F)c1ccccc1Cl
Cc1ccccc1CN1CCc2c(OCC(=O)N3CCCc4ccccc43)cccc2C1=O
COc1ccc2c(c1)c(C(C)=O)c(C)n2CCc1ccccc1
COc1ccc2sc3c(=O)[nH]c4ccccc4c3c2c1
OCCCNc1ncnc2scc(-c3ccc(Cl)cc3)c12
O=C(NNC(=O)c1ccccc1OCc1ccccc1)c1ccccc1O
CC(C)(C)C1CCC2(CC1)C(C#N)=C(SCC(=O)Nc1ccccc1)NC(=O)C2C#N (centres undefined)
Cc1cc(C(=O)NC2CCCc3c2cnn3-c2ccc(C)c(C)c2)n(C)n1 (centres undefined)
Cc1oc2c(F)c(F)c(F)c(F)c2c1S(=O)(=O)Nc1cccc(C(F)(F)F)c1
CCOC(=O)c1sc(NC(=O)c2cc(-c3ccccc3)nc3ccccc23)c(C#N)c1C
CCCCCn1c(SCCc2ccccc2)nc2c1c(=O)[nH]c(=O)n2C
COc1cc(Nc2nc3ccccc3nc2NS(=O)(=O)c2ccc([N+](=O)[O-])cc2)cc(OC)c1OC
COc1ccc(-c2[nH]ncc2-c2ccc3c(c2)OCCO3)c(O)c1
O=C(Nc1ccc2nc3n(c(=O)c2c1)CCCCC3)c1c(F)ccc([N+](=O)[O-])c1F
CC(=O)c1cn(CCOc2cc(C)ccc2C)c2ccccc12
O=C(N/N=C/c1ccc([N+](=O)[O-])o1)c1ccc2c(c1)OCO2
O=[N+]([O-])c1ccc(/C=N/N=C/c2ccc([N+](=O)[O-])o2)o1
Cc1scc(C(=O)N/N=C/c2ccc([N+](=O)[O-])o2)c1C
O=C(N/N=C/c1ccc([N+](=O)[O-])o1)c1ccccc1-n1cccc1
O=C(N/N=C/c1ccc([N+](=O)[O-])o1)c1ccccc1NS(=O)(=O)c1cccs1
Cc1nn(-c2cc(C(F)(F)F)ccc2Cl)c2nc(C(Cl)(Cl)Cl)[nH]c(=O)c12
Cc1nn(-c2cccc(Cl)c2)c2nc(C(F)(F)F)[nH]c(=O)c12
COc1cccc(N2CCN(c3ncnc4c3cnn4-c3ccc(C)cc3C)CC2)c1
COc1ccc(-c2n(CC(=O)OC3CC(C)CCC3C(C)C)c3ccccc3[n+]2C)cc1.[Cl-] (centres undefined)
Cc1csc(SCC(=O)Nc2cccc3nsnc23)n1
Cc1noc(C)c1CSc1nc2ccccc2nc1NS(=O)(=O)c1ccc(Cl)cc1
Cc1[nH]nc2ncc(C(=O)c3ccccc3O)cc12
Fc1ccc(CSc2nnc(-c3ccncc3)o2)cc1
Clc1ccc(CSc2nnc(-c3ccncc3)o2)cc1
